Measured values reported in PubChem BioAssay (NCI).
The panel holds about 83,000 compounds, 20% with a hit somewhere; the sample as a whole holds those more often.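 Activity criterion: percent growth below 10, measured after cells in 96-well plates were exposed to a single compound concentration for 48 hours.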 Calls of active or inactive are those of the source.

Tested on: SK-OV-3 ovarian
Assay: NCI-60 one-dose screen, 48 h (100 = growth as untreated, 0 = no growth, -100 = all killed)
Details: 10 µM unless noted
Experimental: Growth inhibition of the SK-OV-3 human tumor cell line is measured as a screen for anti-cancer activity. Cells are grown in 96 well plates and exposed to the test compound for 48 hours. Compounds are tested at a single concentration, which is 10^-5 M for most compounds. The reported endpoint is percent growth (GI% or GIPRCNT), where numbers from 0 - 100% represent growth inhibition, and numbers from -100% - 0 represent cell death. For example, a value of 40 represents 60% growth inhibition. A value of 0 means no net growth occurred over the course of the experiment. A value of -40 indicates 40% of cells at the beginning of the experiment died by the end of the experiment. A value of -100 means all cells are dead at the end of the experiment.
NCI-60 Human Tumor Cell Lines Screen was performed using the standard one-dose NCI protocol, which is described in more detail at https://dtp.cancer.gov/discovery_development/nci-60/default.htm.
Compounds with GIPRCNT values below 10 were considered active. Activity score was based on GIPRCNT using the following formula: […]
Score is 0 for GIPRCNT values of 100 or above, 50 for GIPRCNT values of 0, and 100 for GIPRCNT values of -100.

Compound | growth
Cc1cc2nc(C(Cl)Cl)nc(-c3ccccc3)n2n1 | 60.6% (inactive)
O=C(CSc1nnc(-c2cc(-c3ccc(Cl)cc3)nc3ccccc23)n1-c1ccccc1)Nc1ccc(Cl)cc1 | 94.6% (inactive)
COc1ccc(N/N=C/c2ccc3c(c2)Sc2ccccc2N3C)cc1 | 87.4% (inactive)
CC(C)(C)c1ccc(C(=O)Nc2sc3c(c2C#N)CCC(=O)C3)cc1 | 57.4% (inactive)
COc1ccc(C(=O)/C=C/c2ccc(Cl)cc2)cc1S(N)(=O)=O | 83.1% (inactive)
O=C(Nc1ccc(Cl)cc1)C1=NCCCCN1 | 88.1% (inactive)
CCCS(=O)(=O)Nc1cccc(Nc2ncnc3cc(NC(=O)CCl)ccc23)c1Cl | -4.59% (active)
Cc1ccc(Nc2nc(N)nc(N)c2N=O)cc1Cl | 96.6% (inactive)
COc1cc(OCc2cccc(-c3ccc4c(c3)OCCO4)c2C)cc(OC)c1C=O | 93.2% (inactive)
CN1CCN(Cc2ccc(NC(=O)c3cncc(C#Cc4c(N)ncc5ccccc45)c3)cc2C(F)(F)F)CC1 | 8.37% (active)
Nc1c(C(=O)c2ccc(Cl)cc2)sc(Nc2ccccc2)c1-c1nc2ccccc2s1 | -0.592% (active)
N#CC1=C(N)Oc2c(ccc3cccnc23)C1c1ccccc1 (stereo not given) | 58.3% (inactive)
C(=N\Nc1nnc2n1N=C(c1ccccc1)CS2)/c1ccc(OCc2ccccc2)cc1 | 109% (inactive)
CC(=O)O[C@H]1C[C@@]2(C)[C@@H](C[C@@H](O)[C@H]3[C@@]4(C)CC[C@H](N5CCCC5)[C@@H](C)[C@@H]4CC[C@@]32C)/C1=C(\CCC=C(C)C)C(=O)O | 100% (inactive)
CCCCCCCC/C=C\CCCCCCCCOc1ccc(CC(=O)NCC[N+]2(C)CCCC2)cc1 | 104% (inactive)
c1ccc(Cn2cc3c(c2)-c2nc(Nc4ccccc4)ncc2CC3)cc1 | 63.1% [100 µM] (inactive)
CCCCCCCCNc1ncnc2c1ncn2Cc1nnc2c3ccccc3c(Cl)nn12 | 4.2% (active)
COc1cc2nc3cc([N+](=O)[O-])ccc3c(NCCCNCCO)c2cc1OC | -59% (active)
COc1ccc(/C=C2/CCc3cc4ccc(OC)cc4[o+]c32)c(O)c1 | 103% (inactive)
COc1cc2cc(Oc3ccc(NC(=O)Nc4ccc(Cl)c(Cl)c4)cc3)c(C)nc2cc1OCCN1CCCCC1 | 119% (inactive)

Compound | growth
O=c1c2cccc3c(N4CCOCC4)ccc(c32)c2nc3ccccc3n12 | 91.4% (inactive)
CC1(C)CCC[C@]23C(=O)O[C@](O)(C(=O)C4=C[C@@](C)(/C=C/CCCc5ccc6ccc7cccc8ccc5c6c78)CC[C@@]42O)[C@@H]13 | -66.2% (active)
COc1cc(/C=C2\CN(S(=O)(=O)c3ccc(C)cc3)C/C(=C\c3cc(CN4CCCC4)c(O)c(OC)c3)C2=O)cc(CN2CCCC2)c1O | 33.9% (inactive)
C#CCOc1cccc(-c2ncnc3cc(NC(=O)CCl)ccc23)c1 | 51% (inactive)
COc1ccc(-c2cc(-c3ccc(Cl)cc3)c(C#N)c(=O)n2CCCCC(=O)NO)cc1 | 89.3% (inactive)
CCOC(=O)C1=C(C)N(C)C(=O)N(C)C1c1ccccc1 (stereo not given) | 93.9% (inactive)
CCCCCCCCOC(=O)c1c(C)[nH]c(/C=C2\N=C(c3ccc[nH]3)C=C2OC)c1C | 20.8% (inactive)
O=c1n(C2OC(CO)C(O)C2O)ccc2nccn12 (stereo not given) | 117% (inactive)
Cc1nn(C)c2ncnc(Nc3ccccc3Br)c12 | 99% (inactive)
CC(C)c1nc(N(C)S(C)(=O)=O)nc(-c2ccc(F)cc2)c1/C=C/C(=O)C[C@@H](O)CC(=O)O | 102% (inactive)
O=C1c2c(c3c4cc(F)ccc4oc3c3[nH]c4ccccc4c23)C(=O)N1O | 55.7% (inactive)
Cc1ccccc1NC(=O)Cn1cc(CN2CCN(c3ccnc4cc(Cl)ccc34)CC2)nn1 | 95.6% (inactive)
C(CCCSC1=NCCN1)CCSC1=NCCN1 | 112% (inactive)
N#Cc1c(-c2ccc(Cl)cc2)nc(NN=Cc2cccc(Cl)c2)nc1N1CCOCC1 | 111% (inactive)
COc1ccc(C(=O)/C=C/c2ccc(C)cc2)cc1S(N)(=O)=O | 114% (inactive)
O=C(O)COc1ccc(F)cc1 | 108% (inactive)
CC1(C)CC[C@]2(CO)CC[C@]3(C)C(=CC[C@@H]4[C@@]5(C)CCNCC(C)(C)[C@@H]5CC[C@]43C)[C@@H]2C1 | 95.4% (inactive)
CCOc1ccc(-c2cc(C3(S(=O)(=O)c4ccc(C)cc4)CC=CC3)on2)cc1 | 91% (inactive)
Cc1cc(N2CCOCC2)nc(N(CCCNc2ccnc3cc(Cl)ccc23)Cc2ccc3c(c2)OCO3)n1 | 18.9% (inactive)
O=C1/C(=C/c2ccc(-c3ccc(Cl)cc3)o2)SC(=S)N1CCc1ccc(O)cc1 | 44.8% (inactive)
